According to PubChem BioAssay (NCI):
Compounds without any hit were thinned out: in the full panel of roughly 83,000, 20% have a hit.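 A percent growth of 40 corresponds to 60% growth inhibition; 0 means no net growth; -100 means all cells died. Active threshold: below 10.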 Values without a mark were called inactive. Activity calls are given as the source filed them.

Key:
Experiment in all cases: NCI-60 one-dose screen, 48 h (100 = growth as untreated, 0 = no growth, -100 = all killed)
Details in all cases: 10 µM unless noted
SK-MEL-2 melanoma = tested on: SK-MEL-2 melanoma
EKVX NSCLC = tested on: EKVX NSCLC
SN12C renal = tested on: SN12C renal
UO-31 renal = tested on: UO-31 renal
TK-10 renal = tested on: TK-10 renal
ACHN renal = tested on: ACHN renal
CAKI-1 renal = tested on: CAKI-1 renal
CCRF-CEM leukemia = tested on: CCRF-CEM leukemia
MOLT-4 leukemia = tested on: MOLT-4 leukemia
SR leukemia = tested on: SR leukemia
RPMI-8226 leukemia = tested on: RPMI-8226 leukemia
OVCAR-8 ovarian = tested on: OVCAR-8 ovarian
OVCAR-5 ovarian = tested on: OVCAR-5 ovarian
OVCAR-4 ovarian = tested on: OVCAR-4 ovarian
SK-OV-3 ovarian = tested on: SK-OV-3 ovarian
IGROV1 ovarian = tested on: IGROV1 ovarian
OVCAR-3 ovarian = tested on: OVCAR-3 ovarian
HS 578T breast = tested on: HS 578T breast
NCI/ADR-RES ovarian = tested on: NCI/ADR-RES ovarian

| Structure (SMILES) | growth (SK-MEL-2 melanoma) | growth (EKVX NSCLC) | growth (SN12C renal) | growth (UO-31 renal) | growth (TK-10 renal) | growth (ACHN renal) | growth (CAKI-1 renal) | growth (CCRF-CEM leukemia) | growth (MOLT-4 leukemia) | growth (SR leukemia) | growth (RPMI-8226 leukemia) | growth (OVCAR-8 ovarian) | growth (OVCAR-5 ovarian) | growth (OVCAR-4 ovarian) | growth (SK-OV-3 ovarian) | growth (IGROV1 ovarian) | growth (OVCAR-3 ovarian) | growth (HS 578T breast) | growth (NCI/ADR-RES ovarian) |
| --- | --- | --- | --- | --- | --- | --- | --- | --- | --- | --- | --- | --- | --- | --- | --- | --- | --- | --- | --- |
| COc1ccc(-n2nc(C)c3c(Nc4ccc(NC(=O)Nc5cccc(C(F)(F)F)c5)cc4)ncnc32)cc1 | -21.1% (active) | 10.1% | 22.5% | -44.9% (active) | 10.7% | -10.2% (active) | -18.9% (active) | 18.2% | 8.98% (active) | 21.2% | -10.9% (active) | 2.63% (active) | 2.66% (active) | 7.24% (active) | 16.9% | 7.48% (active) | -31.6% (active) | -6.67% (active) | 4.85% (active) |
| Cc1cc2nc(NC(=O)CN3CCN(CCN4C(=O)c5cccc6cccc(c56)C4=O)CC3)sc2cc1C | 107% | 82.1% | 72.9% | 68% | 95% | 85.1% | 88% | 71.5% | 45% | 35.3% | 57.8% | 79.7% | 93.6% | 84.3% | 102% | 77.6% | 101% | 92% | 79% |
| COc1cc(/C=C/C(=O)c2cccnc2Nc2ccc(F)cc2)cc(OC)c1OC | 27.5% | 69.5% | 16.2% | 75.6% | 77.8% | 45.7% | 51.6% | -10.6% (active) | 5.4% (active) | 2.85% (active) |  | 1.62% (active) | 35.8% | 61.6% | 42% | 91.7% |  | 24.9% | 8.54% (active) |
| CCCCn1c(-c2ccc(C(=O)O/N=C(\N)c3ccc4ccccc4c3)cc2)nc(-c2ccccc2)c1-c1ccccc1 | 96.4% | 75.7% | 63.5% | -24.1% (active) | 86.2% | -72.7% (active) | 32.3% | 40.8% | 62.8% | 12.1% | 67.3% | 72.2% | 79.1% | 55.5% | 99% | -61.9% (active) | 71.7% | 57.9% | 30.9% |
| CC(C)CSc1nc(N)nc2c1ncn2C1OC(CO)C(O)C1O (stereo not given) | 111% | 93.2% | 94% | 95.2% | 107% | 94.6% | 82.8% | 102% | 110% | 111% | 103% | 110% | 93% | 109% | 103% | 93.4% | 116% |  | 103% |
| Cc1nn(-c2cc(=O)[nH]c3ccccc23)c(N)c1C#N | 103% | 96.3% | 101% | 67.5% | 112% | 101% | 87.5% | 102% | 106% | 105% | 99.9% | 99.2% | 101% | 105% | 111% | 77.7% | 106% |  | 108% |
| O=c1nc2oc3ccc4ccccc4c3cc-2s1 | 31.9% | 46.1% | 41.1% | 46.9% | 54.7% | 41% | 22.1% | 13.7% | 25.1% | 24.3% | 14.7% | 29.8% | 53.3% | 62.5% | 28.5% | 37.2% | 6% (active) | 3.65% (active) | 91.1% |
| CC1=C[C@H]2c3c(c(O)c(O)c4oc(-c5ccccc5)cc(=O)c34)[C@H](c3cc(O)c(O)c4oc(-c5ccccc5)cc(=O)c34)[C@H]2C(C)(C)C1 | -3.08% (active) | 14.5% | 1.79% (active) | -50.2% (active) | 28.4% | 2.25% (active) | -27% (active) | 4.65% (active) | 5.24% (active) | 0.0772% (active) | 7.2% (active) | 8.73% (active) | 20% | 10.4% | -3.99% (active) | -31.1% (active) |  | 5.98% (active) | 17.5% |
| CCCCN1CCCn2c1nc1c2c(=O)n(CCC)c(=O)n1CCC | 90.1% | 97.2% | 93.2% | 76.8% | 97.1% | 88.4% | 89.1% | 104% | 103% | 67.1% | 110% | 102% | 105% | 101% | 101% | 110% | 94.8% |  | 99.8% |
| N#C/C(=C\c1ccc(-c2cc(C(F)(F)F)ccc2Cl)o1)c1nc(-c2ccco2)cs1 | 103% | 91.6% | 99% | 87.9% | 121% | 105% | 86.2% | 103% | 101% |  | 101% | 103% | 98.9% | 85.1% | 100% | 104% | 113% | 103% | 106% |
| CC(C)(C)c1cc(/C=N\NC(=O)/C=C/C=C/c2ccc3c(c2)OCO3)c(O)c(C(C)(C)C)c1 | 89% | 75% | 87.6% | 55.1% | 96% | 75.9% | 71.9% | 55.7% | 74.7% | 6.69% (active) | 80.6% | 75.3% | 89.3% | 34.8% | 100% | 70.3% | 75.6% | 13.6% | 66.1% |
| O=C(/C=C/c1cccc(Cl)c1)c1ccc(O)c(CN2CCN(c3cc4c(cc3F)c(=O)c(C(=O)O)cn4C3CC3)CC2)c1 | 53.7% | 55.7% | 18.9% | 21.5% | 48.1% | 27.7% | 44.6% | 25.1% | 59.9% |  | 4.11% (active) | 20.6% | 52.6% | 79.5% | 79.8% | 48% | 40.8% | 41.3% | 60.5% |
| CC[C@H]1OC(=O)[C@H](C)[C@@H](O[C@H]2C[C@@](C)(OC)[C@@H](O)[C@H](C)O2)[C@H](C)[C@@H](O[C@@H]2O[C@H](C)C[C@H](N(C)C)[C@H]2O)[C@](C)(O)C[C@H](C)CN(C)[C@H](C)[C@@H](O)[C@]1(C)O | 117% | 86.5% | 93.9% | 78.9% | 103% | 96.5% | 96.6% | 120% | 103% |  | 107% | 115% | 100% | 108% | 97.4% | 98.3% | 96% | -29.8% (active) | 95.2% |
| O=S(=O)(Nc1ccc(NS(=O)(=O)c2ccccc2)c(Cl)c1)c1ccccc1 | 91.6% | 106% | 102% | 88.7% | 100% | 105% | 92.4% | 92% | 79% | 90.9% | 90.8% | 103% | 108% | 100% | 104% | 98.6% | 104% | 103% | 100% |
| Cc1ncc(C(=O)Nc2ccc(CN3CCN(C)CC3)c(C(F)(F)F)c2)cc1C#Cc1cnc2cccnn12 | -55.4% (active) | -3.95% (active) | 0.116% (active) | 1.45% (active) | -3.71% (active) | -1.57% (active) | -16.7% (active) | 5.77% (active) | -0.188% (active) | -14.9% (active) | 2.24% (active) | 6.1% (active) | 13.8% | -17% (active) | 22.9% | 5.84% (active) | -0.593% (active) | -15.5% (active) | 8.62% (active) |
| Nc1n[nH]c2ccc([C@@H]3Nc4ccc5[nH]ncc5c4[C@H]4C5C=CC(C5)[C@@H]34)cc12 (stereo not given in full) | 46.9% | 37.7% | 34.2% | 44.5% | 67.5% | 24.4% | 35.3% | 19.6% | 15.1% | 11.6% | 44.7% | 27.1% | 29.5% | 30.2% | 42.6% | 16.6% | 7.18% (active) | 3.92% (active) | -27.5% (active) |
